This note sets out measurements from PubChem BioAssay (NCATS).

What all share (experiment): Primary qHTS to identify gynecologic anti-cancer compounds using libraries of approved drugs and bioactive compounds (AID 1345084); further: nearly all actives have a fitted effect of over 55% in size
For assay [1], the system named is C33A. To be noted: Gynecologic cancer cell panel viability, ATPlite luminescence, 48 h; series mostly up to 57.5 µM. In short, it runs like this:
(§1)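 Cell viability after 48 h drug treatment, ATPlite luminescence readout; five doses.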

Assay [2] deals with CAOV3. Conditions: Gynecologic cancer cell panel viability, ATPlite luminescence, 48 h; series mostly up to 57.5 µM. The procedure, abridged: as §1
Assay [3] deals with CASKI. To be noted: Gynecologic cancer cell panel viability, ATPlite luminescence, 48 h; series mostly up to 57.5 µM. The procedure, abridged:
as §1

The test system of assay [4] is Es-2. To be noted: Gynecologic cancer cell panel viability, ATPlite luminescence, 48 h; series mostly up to 57.5 µM. The procedure, abridged: as §1
The subject of assay [5] is HeLa. Conditions: Gynecologic cancer cell panel viability, ATPlite luminescence, 48 h; series mostly up to 57.5 µM. In short, it runs like this: as §1
Assay [6] relates to Hek293T. Conditions: Gynecologic cancer cell panel viability, ATPlite luminescence, 48 h, control line for the selectivity index; series mostly up to 57.5 µM. The procedure, abridged: as §1
In assay [7] the test system is JEG-3. Conditions: Gynecologic cancer cell panel viability, ATPlite luminescence, 48 h; series mostly up to 57.5 µM. The procedure, abridged: as §1
For assay [8], the system named is OV90. To be noted: Gynecologic cancer cell panel viability, ATPlite luminescence, 48 h; series mostly up to 57.5 µM. The procedure, abridged:
as §1

The subject of assay [9] is PA-1. To be noted: Gynecologic cancer cell panel viability, ATPlite luminescence, 48 h; series mostly up to 57.5 µM. The procedure, abridged:
as §1

Assay [10] relates to SKOV3. Conditions: Gynecologic cancer cell panel viability, ATPlite luminescence, 48 h; series mostly up to 57.5 µM. In short, it runs like this: as §1
In assay [11] the test system is Tov-21-G. To be noted: Gynecologic cancer cell panel viability, ATPlite luminescence, 48 h; series mostly up to 57.5 µM. In short, it runs like this: as §1
Assay [12] has as its system Tov112D. To be noted: Gynecologic cancer cell panel viability, ATPlite luminescence, 48 h; series mostly up to 57.5 µM. The procedure, abridged: as §1

Inconclusive results are not listed. Values without a mark were called inactive. Active and inactive are the calls of the source. The call rests on the fitted dose curve; in most records, active means well fitted cell-killing curve with a large enough effect; inconclusive means small, poorly fitted or top-dose-only effect, or effect the other way; inactive means flat fitted curve, though single readings scatter.
On the % scale 0 is the no-effect control and ±100 the full control effect; potency means the concentration at half of the fitted maximal effect.

As to `COC(=O)C1=COC(O[C@@H]2O[C@H](CO)[C@@H](O)[C@H](O)[C@H]2O)[C@H]2[C@@H]1[C@H](OC(=O)CCc1ccc(O)cc1)C[C@]2(C)O` (stereo partly specified), the Potency result in [1], in [2], in assay [3], in assay [4], in [5] and in assay [6] was “inactive” throughout. For the same molecule, the Potency result in [7], in assay [8], in assay [9], in assay [10], in assay [11] and in [12] was “inactive” in each case.

As for `C[C@@H]1CCC/C=C/[C@H]2CC(=O)C[C@@H]2[C@@H](O)/C=C/C(=O)O1`, the Potency entry in assay [1], in [2], in [3], in [4], in [5] and in assay [6] was “inactive” in each case. Further, the Potency entry in assay [7], in assay [9], in assay [10], in assay [11] and in assay [12] was “inactive” each time. For the same molecule, the Potency in [8] is 20 µM (active).

In the case of `CC1(C)CC[C@]2(CO[C@@H]3O[C@H](CO)[C@@H](O)[C@H](O)[C@H]3O)[C@@H](O)C[C@]3(C)C(=CCC4[C@@]5(C)CC[C@H](O[C@@H]6O[C@H](CO[C@@H]7O[C@H](CO[C@@H]8OC[C@@H](O)[C@H](O)[C@H]8O)[C@@H](O)[C@H](O)[C@H]7O)[C@@H](O)[C@H](O)[C@H]6O)C(C)(C)C5CC[C@]43C)[C@@H]2C1` (stereo partly specified), the activity change, negative = cytotoxicity in assay [1] is 4.63% [at 11.6 µM]; in [2], 5.01% [at 11.6 µM]; in [3], -3.94% [at 11.6 µM]; in assay [4], 4.96% [at 11.6 µM]; in [5], -7.27% [at 11.6 µM]; in assay [6], 1.89% [at 11.6 µM]. Also, the activity change, negative = cytotoxicity was 1.67% [at 11.6 µM] in [7]; -3.63% [at 11.6 µM] in assay [8]; -8.81% [at 11.6 µM] in [9]; -1.91% [at 11.6 µM] in assay [10]; 4.01% [at 11.6 µM] in assay [11]; -1.63% [at 11.6 µM] in assay [12].

For `Nc1ncnc2c([C@@H]3N[C@H](CO)[C@@H](O)[C@H]3O)c[nH]c12`, the Potency result in assay [1], in assay [2], in assay [3], in [4], in assay [5] and in [6] was “inactive” each time. In addition, the Potency entry in assay [7], in assay [8], in assay [9], in [10], in [11] and in assay [12] was “inactive” each time.

For the molecule `COc1cc(O)cc(C)c1C(=O)OC1C(CO)OC(OC2C(O)C(O)C(O)C(O)C2O)C(O)C1O` (stereo unspecified), the Potency entry in assay [1], in assay [2], in assay [3], in assay [4], in [5] and in assay [6] was “inactive” in each case. The Potency result in assay [7], in assay [8], in [9], in assay [10], in assay [11] and in assay [12] was “inactive” throughout.

Turning to `C[C@@H]1O[C@@H](O[C@H]2[C@@H](OC(=O)[C@]34CCC(C)(C)CC3C3=CCC5[C@@]6(C)C[C@H](O)[C@H](O[C@@H]7O[C@H](C(=O)O)[C@@H](O)[C@H](O)[C@H]7O)[C@@](C)(C(=O)O)C6CC[C@@]5(C)[C@]3(C)CC4)OC[C@H](O)[C@@H]2O)[C@H](O)[C@H](O)[C@H]1O[C@@H]1OC[C@@H](O)[C@H](O)[C@H]1O` (stereo partly specified), the activity change, negative = cytotoxicity in assay [1] is 1.85% [at 11.6 µM]; in assay [2], 24.8% [at 11.6 µM]; in [3], 0.336% [at 11.6 µM]; in [4] it was -0.221% [at 11.6 µM]; in assay [5] it was -0.61% [at 11.6 µM]; in assay [6], -0.464% [at 11.6 µM]. The activity change, negative = cytotoxicity in assay [7] was 3.02% [at 11.6 µM]; in assay [8], 7.22% [at 11.6 µM]; in assay [9], -35% [at 11.6 µM]; in assay [10] it was 13.5% [at 11.6 µM]; in [11], -4.55% [at 11.6 µM]; in [12] it was -6.05% [at 11.6 µM].

For `COc1c2c(cc3c1-c1c(cc4c(c1OC)OCO4)CC(C)C(C)C3)OCO2` (stereo unspecified), the Potency result in assay [1], in assay [2], in [3], in assay [4], in assay [5] and in [6] was “inactive” throughout. The Potency entry in [7], in [8], in assay [9], in [10], in [11] and in assay [12] was “inactive” throughout.

In the case of `C=C1CC2C(C)(CCC(=O)O)C(C(C)(C)O)CCC2(C)C2C(=O)OC(C)(C(=O)OC)C(=O)C12C` (stereo unspecified), the Potency result in assay [1], in assay [2], in [3], in assay [4], in [5] and in assay [6] was “inactive” in each case. Further, the Potency result in [7], in assay [8], in assay [9], in [10], in assay [11] and in [12] was “inactive” in each case.

Turning to `CC1(C)CC[C@]2(C(=O)O)[C@H](O)C[C@]3(C)C(=CCC4[C@@]5(C)CC[C@H](O[C@@H]6O[C@H](CO[C@@H]7OC[C@H](O)[C@H](O)[C@H]7O[C@@H]7OC[C@@H](O)[C@H](O)[C@H]7O)[C@@H](O)[C@H](O)[C@H]6O[C@@H]6O[C@H](CO)[C@@H](O)[C@H](O)[C@H]6O)C(C)(C)C5CC[C@]43C)[C@@H]2C1` (stereo partly specified), the activity change, negative = cytotoxicity was -1.17% [at 11.6 µM] in [1]; -15.5% [at 11.6 µM] in assay [2]; 15.8% [at 11.6 µM] in assay [3]; -1.47% [at 11.6 µM] in assay [4]; 4.13% [at 11.6 µM] in assay [5]; 5.35% [at 11.6 µM] in assay [6]. Further, the activity change, negative = cytotoxicity in assay [7] was 8.72% [at 11.6 µM]; in assay [8] it was 15.1% [at 11.6 µM]; in assay [9], -2.35% [at 11.6 µM]; in assay [10] it was 21.8% [at 11.6 µM]; in assay [11], -13.8% [at 11.6 µM]; in assay [12], 1.64% [at 11.6 µM].

On to `C[C@H]1CC[C@@]2(OC1)O[C@H]1CC3C4CC[C@H]5C[C@@H](O)[C@H](O)C[C@]5(C)C4=CC(=O)[C@]3(C)[C@H]1[C@@H]2C` (stereo partly specified), for which the Potency result in assay [1], in [2], in assay [3], in assay [4], in [5] and in assay [6] was “inactive” in each case. The Potency entry in assay [7], in assay [8], in [9], in assay [10], in assay [11] and in assay [12] was “inactive” throughout.

Consider `COC(=O)C[C@H]1C(C)(C)[C@H](OC(C)=O)C2CC3=C4CC(=O)O[C@@H](c5ccoc5)[C@]4(C)CCC3[C@@]1(C)C2=O` (stereo partly specified), for which the Potency result in assay [1], in [2], in assay [3], in assay [4], in assay [5] and in assay [6] was “inactive” in each case. The Potency result in assay [7], in assay [8], in [9], in assay [10], in assay [11] and in [12] was “inactive” each time.

Consider `CC1(C(=O)O)CCCC2(C)C3=CCC4CC3(CCC12)CC4CO` (stereo unspecified), for which the Potency entry in assay [1], in assay [2], in [3], in assay [4], in assay [5] and in assay [6] was “inactive” each time. Also, the Potency result in [7], in [8], in assay [9], in assay [10], in assay [11] and in assay [12] was “inactive” each time.

Take `COC(=O)CC(O)C1OC(c2ccccc2)C(O)C1O` (stereo unspecified): the Potency result in assay [1], in assay [2], in assay [3], in [4], in [5] and in assay [6] was “inactive” in each case. The Potency result in assay [7], in [8], in assay [9], in assay [10], in [11] and in assay [12] was “inactive” throughout.
